# Data as given in PubChem BioAssay AID602410 (Johns Hopkins Ion Channel Center, 2012).
# Hit rate of the full screen: of about 340,000 compounds, about 2,800 (0.82%) were called active. The sample holds actives, similar compounds and a random draw of the others, so the mix is not that of the screen.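 Rule for the calls: active = B-score under library mean minus 4 SD, starting fluorescence ratio at most library mean plus 5 SD; inactive = the rest.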
# Biological target: Potassium channel subfamily K member 3 (Homo sapiens) (UniProt O14649)
# Sequence (O14649 whole entry, looked up): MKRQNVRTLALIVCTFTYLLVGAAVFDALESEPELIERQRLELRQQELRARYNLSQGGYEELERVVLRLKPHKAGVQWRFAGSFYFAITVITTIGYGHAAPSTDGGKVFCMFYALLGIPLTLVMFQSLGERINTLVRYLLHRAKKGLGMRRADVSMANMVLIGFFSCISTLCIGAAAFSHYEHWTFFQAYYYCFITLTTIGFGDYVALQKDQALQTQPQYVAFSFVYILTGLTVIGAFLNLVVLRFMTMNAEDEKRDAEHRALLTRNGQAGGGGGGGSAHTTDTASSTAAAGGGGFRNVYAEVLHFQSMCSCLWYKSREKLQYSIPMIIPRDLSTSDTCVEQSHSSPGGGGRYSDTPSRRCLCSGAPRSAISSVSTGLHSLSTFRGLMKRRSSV
# Assay: human KCNK3 channel inhibitors, primary screen, CHO cells, FluxOR thallium flux, B-score (AID 602410);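 for B-score: more negative B-score means stronger inhibition of thallium flux through KCNK3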
# Conditions: FluxOR fluorescence, at 10 µM; active compounds read low
row,Structure (SMILES),B-score
1,COc1cccc(C(O)c2nc3ccccc3n2C)c1 (stereo not drawn),inactive
2,CCc1ccc2nc3sc(C(=O)Nc4nnc(CC)s4)c(N)c3cc2c1,-9.98 (active)
3,CC(C)N1C(=O)N(c2ccccc2)C(C)(O)CC1(C)C (stereo not drawn),inactive
4,S=c1[nH]nc(-c2ccco2)n1/N=C/c1ccc(Br)s1,inactive
5,COc1ccccc1N(CC(=O)N1CCCCC1)S(=O)(=O)c1ccccc1,inactive
6,c1ccc2c(NC3C4CC5CC(C4)CC3C5)nc(N3CCOCC3)nc2c1 (stereo not drawn),-9.5 (active)
7,CC(=O)NCCC(=O)Nc1cc(S(=O)(=O)N2CCCCC2)ccc1Oc1cccc(C)c1,inactive
8,CC(C)(C)OC(=O)Nc1ccc([C@@H](NC(=O)OC(C)(C)C)C(=O)OC(C)(C)C)cc1,inactive
9,S=C(Nc1cccc(Br)c1)N1CCn2cccc2C1c1cccnc1 (stereo not drawn),-9.52 (active)
10,CN(CCNC(=O)c1cc2c(-c3ccccc3F)nn(C)c2s1)C1CCCCC1,inactive
11,COc1cc(NC(=O)COC(=O)c2cnc(C)cn2)c(C)cc1[N+](=O)[O-],inactive
12,CC1CCCCC12NC(=O)N(CC(=O)OCc1c(F)cccc1Cl)C2=O (stereo not drawn),inactive
13,CCCn1nnc(NC(=O)COc2ccc(CC)cc2)n1,inactive
14,COc1ccc(S(=O)(=O)NCCCCOc2ccc(Cl)cc2)cc1,-9.65 (active)
15,COCCn1c(=O)[nH]c2cc(C(=O)NCc3cccnc3)ccc2c1=O,inactive
16,C=CCn1cc(Cl)cc(C(=O)Nc2ccccc2)c1=O,inactive
17,N#Cc1nc(Cc2cccc3ccccc23)oc1NCc1ccc2c(c1)OCO2,-13.5 (active)
18,Cc1cc(Nc2cccc(F)c2)n2ncnc2n1,inactive
19,Cc1nc(=O)c(-c2ccccc2)c(C)n1-c1ccc(Br)cc1,inactive
20,O=[N+]([O-])c1ccc(N/N=C2/CCCCC2c2ccccn2)c([N+](=O)[O-])c1 (stereo not drawn),inactive
21,O=C(NC1Cc2ccccc2C1)c1cc(COc2cccc(C(F)(F)F)c2)on1,inactive

row,Structure (SMILES),B-score
1,C=C(C)c1cccc(C(C)(C)NC(=O)N2CCN(c3ncccn3)CC2)c1,inactive
2,CCOC(=O)C1=C(CN2CCc3ccccc32)NC(=O)NC1c1cc(C)ccc1C (stereo not drawn),inactive
3,CCNC(=O)CC1C(=O)N(c2ccc(OC)cc2)C(=S)N1CCc1ccncc1 (stereo not drawn),inactive
4,CN(CCC(=O)Nc1cc(S(=O)(=O)N(C)C)ccc1Cl)CC(=O)Nc1ccc(F)cc1,-16.6 (active)
5,O=C(O)/C=C\C(=O)Nc1ccc(OCc2ccccc2)cc1,inactive
6,COc1ccc(C)cc1NC(=O)CNCc1cccs1,inactive
7,Cc1csc2nc(O)c(C(=O)NCCN3CCOCC3)c(=O)n12,inactive
8,Cc1ccc(F)c(NC(=O)CCc2ccccc2)c1,inactive
9,CCC(C)(C)NC(=O)c1cc([N+](=O)[O-])ccc1N1CCCCC1,inactive
10,c1ccc(CCn2nnnc2CN2CCN(C3CCCC3)CC2)cc1,inactive
11,CCn1c(CSc2nncn2-c2ccc(OC)cc2)nc2cc(S(=O)(=O)N(C)C)ccc21,inactive
12,CC(=O)c1ccc(NC(=O)C(C)NCc2ccc(Cl)cc2)cc1 (stereo not drawn),inactive
13,Cc1ccccc1-c1nc(CS(=O)(=O)CC(=O)NC(C)c2ccccc2)c(C)o1 (stereo not drawn),inactive
14,O=C(CCn1nnc2ccccc21)OCC(=O)c1ccc([N+](=O)[O-])cc1,inactive
15,O=C(CSc1nnc2n1CCCN2)c1ccccc1,inactive
16,CC1=C[C@H]2Cc3cc(C)cc(C)c3S(=O)(=O)[C@@H]2C=C1,inactive
17,Cc1cc(C)cc(OCC(=O)O/N=C(\N)Cc2ccc([N+](=O)[O-])cc2)c1,inactive
18,Cc1cccc(N(Cc2ccccc2)C(=O)c2cc(S(=O)(=O)N3CCOCC3)ccc2F)c1,inactive
19,COC(=O)c1ccc(COC(=O)C2CCN(S(=O)(=O)c3c(Cl)cccc3Cl)CC2)o1,-10.8 (active)
20,CCN1CCN(CCNC(=O)c2ccc(/C=C3/Sc4ccccc4N(Cc4cccc(C)c4)C3=O)cc2)CC1,-11.5 (active)
21,Cc1cc(C)nc(NNC2=CC(=O)CC(C)(C)C2)n1,inactive

row,Structure (SMILES),B-score
1,COc1ccc(-c2nc(CN3CCN(c4ncccn4)CC3)c(C)o2)cc1C,inactive
2,COc1ccccc1N1CCN(C(=O)c2cc3c(-c4ccc(Cl)cc4)nn(C)c3s2)CC1,-10.1 (active)
3,Cc1ccc(OCCC(=O)Nc2ccc(S(=O)(=O)Nc3nccs3)cc2)cc1,inactive
4,Cc1cccc(N=C2NC(=O)CS2)c1C,inactive
5,COC(=O)c1sc(SC)c(S(=O)(=O)C(C)C)c1N/N=C(\C#N)S(=O)(=O)c1ccccn1,inactive
6,Cc1cccc2cc(CN(Cc3nnnn3Cc3ccccc3)C3CCCC3)c(=O)[nH]c12,-10.8 (active)
7,Oc1ccc(-c2nc3ccccc3nc2-c2ccc(O)cc2O)c(O)c1,inactive
8,CN(c1ccccc1)S(=O)(=O)c1cccc(NC(=O)Cc2c(F)cccc2Cl)c1,inactive
9,CC(C)n1c(O)c(N=Nc2ccccn2)c2ccccc21,inactive
10,CS(=O)(=O)N1CCCC(C(=O)N2CCOCC2)C1 (stereo not drawn),inactive
11,CC(=O)Nc1ccc(NC(=O)CN2CCCC(C)C2)c(Cl)c1 (stereo not drawn),inactive
12,CCCCNC(=O)C1(O)c2ccccc2NC(=O)N1c1ccc(Cl)cc1 (stereo not drawn),inactive
13,CCc1nc(SCC(=O)NNC(=O)c2ccc(C)cc2)c2ccccc2n1,-8.73 (active)
14,CCOc1ccc(OCC)c(NC(=O)C2CCN(S(=O)(=O)c3c(C)noc3C)CC2)c1,inactive
15,COc1ccc(-c2nn(C)c(=O)c3ccccc23)cc1CNC(=O)C1CCCCC1,inactive
16,Cc1nn(C)c(Oc2ccc(Cl)cc2)c1C=O,inactive
17,COc1ccc(-c2cc(C(=O)N(C)Cc3ccc(OC)c(OC)c3OC)c3ccccc3n2)cc1OC,inactive
18,COC(=O)c1cc2c(ccn2C)n1C,inactive
19,Clc1ccc(-c2cc(C3CCNCC3)[nH]n2)c(Cl)c1,inactive
20,CC1CCCN(CC(=O)Nc2cc(Cl)ccc2Oc2ccccc2)C1 (stereo not drawn),-11.4 (active)
21,O=C(O)Cc1csc(NC(=O)CSc2nnnn2-c2ccc(O)cc2)n1,inactive
